Coupling enz: counter-screen for Giardia aldolase inhibitors: coupling enzyme system; activity change, negative = inhibition, % at 58.2 µM, hits read low; AID 2472; actives 0.67% (n = 290,000); coupling enzyme system counterscreen, AmpLite Red fluorescence; in the data active = activity change below about -30%
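Final compound at 57.5 uM, incubated 10 min at RT with coupling enzyme reagent (glyceraldehyde-3-phosphate), then 20 min with substrate and AmpLite Red detection. Fluorescence read at 525/598 nm; tests interference with the coupling assay, not aldolase inhibition.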
Tau fibril FP: blocks human tau fibril formation measured by polarization; P10636; K18 P301L tau heparin fibrillization, Alexa594 FP, 6 h; actives 0.39% (n = 280,000); Potency, µM (series often up to 57.7 µM), without a hit: at the top dose activity, negative = inhibition, actives largely listed as inhibitors; also: potency is read from the fitted curve at half-maximal effect; nearly all actives have a fitted effect of over 55% in size
Target sequence (P10636 561-689 P618L limits assumed): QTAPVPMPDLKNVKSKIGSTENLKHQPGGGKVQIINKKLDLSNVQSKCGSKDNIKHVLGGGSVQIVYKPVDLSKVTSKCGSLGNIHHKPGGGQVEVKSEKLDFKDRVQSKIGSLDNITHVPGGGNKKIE
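K18 P301L tau (15 uM unlabeled/0.24 uM Alexa 594-labeled, final) + compound + heparin 20 uM final; 100 mM NaOAc pH 7; 6 hr 37 C; ThT 30 uM final added, 1 hr RT; FP ex 555/em 632 nm.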
Sfp PPTase inh: Sfp phosphopantetheinyl transferase inhibition; Potency, µM, inactives show largest response in the series, negative = inhibition, most hits filed as inhibitors; actives 3.5% (n = 310,000); Q9F4F7; Biochemical Sfp PPTase activity, qHTS;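 also: the enzyme is Sfp with the accession as filed and its product quenches rhodamine fluorescence; potency is read from the fitted curve at half-maximal effect; 0% = enzyme reaction without inhibitor and -100% = no enzyme wells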
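Fluorescence-quenching assay with 15 nM Sfp, 5 uM rhodamine-CoA and 12.5 uM BHQ-2-labelled ybbR peptide in pH 7.6 Hepes/MgCl2 buffer. Enzyme was pre-incubated with compound for 15 min at room temperature. Rate was taken from the 30-min fluorescence change (525/598 nm).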
Tau ThT inhib: inhibitors of human tau fibril formation, thioflavin T binding. P10636. recombinant tau K18 P301L, heparin-induced fibrillization, ThT fluorescence. Potency, µM (doses to about 57.4 µM), for inactives: at the highest dose activity, negative = inhibition, hits mostly inhibitors. actives 2.1% (n = 270,000). AID 1460; also: potency is read from the fitted curve at half-maximal effect; nearly all actives have a fitted effect of over 55% in size
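Tau K18 P301L fragment (15 uM unlabeled plus 0.24 uM Alexa 594-labeled) in 100 mM sodium acetate pH 7 with compound, fibrillization induced by 20 uM heparin for 6 hr at 37 C. Thioflavin T (30 uM) added, fluorescence read after 1 hr (ex 450, em 510 nm).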
Tau fluor counter: counter-screen for tau fibril formation inhibitors | tau K18 P301L (four-repeat tau fragment) Alexa594 fluorescence, heparin fibrillization | actives 0.93% (n = 280,000) | Potency, µM (highest dose often 57.7 µM), for inactives: at the top dose activity change, negative = decrease | AID 1463; also: potency is read from the fitted curve at half-maximal effect; nearly all actives have a fitted effect of over 55% in size
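Human K18 P301L tau (15 uM unlabeled plus 0.24 uM Alexa 594-labeled, final) in 100 mM sodium acetate pH 7 was mixed with compound and 20 uM heparin and incubated 6 hr at 37 C.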
Starred values were filed as active, the others as inactive; ? = inconclusive; nt = no result shown; ! = not confirmed by another sample; [ ] = dose if it differs, or a comment. In the library only some 5.2% were active in any assay of this set; here they are far more common. Unless noted, calls follow the shape of the dose curve; as a rule, active = well fitted curve in the direction sought with a large enough effect; inconclusive = small, poorly fitted or top-dose-only effect, or another doubt; inactive = no such curve, though single readings can be large; an effect the other way counts as inactive or inconclusive. Unless noted, % is scaled to controls: 0 for no effect and ±100 for the full control effect.

SMILES | Coupling enz | Tau fibril FP | Sfp PPTase inh | Tau ThT inhib | Tau fluor counter
COc1cc(/C=C2\C(=O)ON=C2c2ccccc2)cc(Cl)c1O | 1 | -6% | -31% | ? | -10%
O=C1Nc2ccc(NS(=O)(=O)c3cccs3)c3cccc1c23 | -56* | 6% | -9% | ? | 3%
COc1ccccc1C1=Nn2c(nnc2-c2cccc(OC)c2OC)SC1 | -1 | nt | 15% | nt | nt
Cn1c(=O)c(=O)n(C)c2cc(N3CCOCC3)c(NS(=O)(=O)c3ccc(Br)cc3)cc21 | -4 | nt | 45µM* | nt | nt
CCN(CC)c1cc(C)c2cc(NC(=O)/C=C/c3cc(OC)c(OC)c(OC)c3)ccc2n1 | nt | 9% | nt | 4.5µM* | ?
CSCSC1=C(C#N)C(c2ccc(Cl)cc2)C(C(C)=O)=C(C)N1 (stereo unspecified) | 0 | -3% | 10µM* | -12% | -27%
Cc1ccc(-c2[nH]nc3c2C(c2ccoc2)C(C#N)=C(N)O3)cc1C (stereo unspecified) | -22 | ? | 6% | 32µM* | ?
CN(C)c1ccc(/C=C/c2ccc3c4ccccc4ccc3[n+]2-c2ccccc2)cc1 | -2 | ? | 14µM* | 2µM* | 0.79µM*[fluorescent]
O=C1Nc2ccc(I)cc2/C1=C/c1cc(Br)c(O)c(Br)c1 | -7 | ? | ? | 4µM* | 14µM*![quencher]
Cc1cc(C)nc(SCC(=O)c2ccc([N+](=O)[O-])cc2)n1 | 1 | 4% | 45µM* | ? | -18%
COc1cccc(C(=O)N2CCN(C3CCN(Cc4ccccc4)CC3)CC2)c1OC | 1 | 3% | 79µM* | -6% | 1%
COc1ccc(/C=C2\CC/C(=C\c3ccc(OC)c(OC)c3)C2=O)cc1OC | -5 | 11% | -20% | ? | -11%
Cc1ccc2c(CC(=O)Nc3c(C(=O)c4ccc(F)cc4)oc4ccccc34)coc2c1 | nt | -19% | nt | -2% | -25%
COc1ccccc1Nc1nc(-c2ccccc2)nc2ccccc12 | -4 | ? | -5% | -2% | ?
Cc1ccc(-n2c(C)cc(C(=O)CSc3nncs3)c2C)cc1 | -33* | 3% | ? | ? | -13%
CCOC(=O)CN1C(=O)C(O)(c2c(C)[nH]c3ccccc23)c2ccccc21 (stereo unspecified) | -30* | 16% | -2% | ? | -30%
CC(C)(C)C(=O)NC(=S)Nc1sc2c(c1C(N)=O)CCC2 | 4 | 5% | 45µM* | -16% | -10%
COc1cccc(C(=O)Nc2ccc3nc(N4CCC(C)CC4)cc(C)c3c2)c1 | nt | 6% | nt | ? | 13µM*[quencher]
CN(C)/N=C/C=C1\CCC/C(=C/c2cccs2)C1=O | -1 | 0% | 20% | 0.63µM* | -10%
CC(=O)C1=C(C)NC(SCc2ccc(C#N)cc2)=C(C#N)C1c1ccco1 (stereo unspecified) | -2 | -10% | ? | -1% | -15%
CC(=O)N1N=C(c2c(-c3ccccc3)c3cc(C)ccc3[nH]c2=O)CC1c1ccco1 (stereo unspecified) | 0 | -3% | ? | ? | -12%
CCN1C(=O)c2ccccc2S(=O)c2ccc(C(=O)N3CCN(c4cccc(Cl)c4)CC3)cc21 (stereo unspecified) | nt | 12% | nt | -8% | -9%
Cc1cnc(CNc2ncnc3ccc(-c4cccc(C#N)c4)cc23)cn1 | 0 | -8% | 4% | -14% | -18%
Cc1ccc(C)c(N2CCN(C(=O)c3cc(S(=O)(=O)N4CCCCCC4)cn3C)CC2)c1 | nt | -1% | nt | -13% | -11%
CCOC(=O)C(NC(=O)CC)(N1CCc2ccccc2C1)C(F)(F)F (stereo unspecified) | 3 | ? | 8% | 22µM* | -16%
SMILES | Coupling enz | Tau fibril FP | Sfp PPTase inh | Tau ThT inhib | Tau fluor counter
CC1=C(C(=O)O)N2C(=O)C(NC(=O)C(N)C3=CCC=CC3)C2SC1 (stereo unspecified) | 0 | ? | -75% | ? | -26%
COc1cccc(-c2cc(C(=O)Nc3nc4ccccc4s3)c3ccccc3n2)c1 | -2 | ? | 40µM* | -15% | -24%
O=C(COC(=O)CCc1c[nH]c2ccccc12)NC(c1ccccc1)c1ccccc1 | -2 | ? | 5% | -9% | 14µM*[quencher]
COc1ccc(Nc2cc(Nc3cccc(OC)c3)ncn2)cc1 | 1 | nt | -5% | nt | nt
N#CCCN1CCN(S(=O)(=O)c2ccc(S(=O)(=O)N3CCCCCC3)cc2)CC1 | 1 | ? | 19% | -5% | 2%
CC(=O)/C(N=Nc1cc(C)ccc1O)=C(\C)O | -9 | -7% | -2% | -5% | -12%
Cc1ccc(SCC(c2ccccc2)N2CCN(C)CCC2=O)cc1 (stereo unspecified) | 4 | nt | 4% | nt | nt
CCOC(=O)c1ccccc1NC(=O)c1cnc(N2CCOCC2)c2ccccc12 | nt | 2% | nt | -7% | -16%
COC(=O)CC(=O)CSc1nc2cc(C(=O)NCC(C)C)ccc2c(=O)n1CCc1ccccc1 | nt | -5% | nt | 3% | -8%
O=C(NCc1ccco1)c1cc2cc(Br)ccc2o1 | nt | nt | 20µM* | nt | nt
FC(F)(F)c1ccccc1-c1cncnc1NCc1cccs1 | -1 | nt | -3% | nt | nt
Cc1cc(=O)c(C(=O)O)nn1-c1cccc(C(F)(F)F)c1 | 1 | nt | 11% | nt | nt
COc1cccc(-n2cn[nH]c2=S)c1 | 3 | -3% | 22% | -9% | -9%
O=C(CNC(=O)Cc1ccccc1)N=Nc1c(O)[nH]c2ccccc12 | 0 | nt | 15% | nt | nt
O=c1cnc2cnc(Oc3ccccc3)nc2n1Cc1ccc(F)cc1 | 0 | nt | -1% | nt | nt
COc1ccccc1Nc1nc(-c2cccc(N3C(=O)c4ccccc4C3=O)c2)cs1 | 1 | 7% | 0% | ? | ?
C=CCSC1=N/C(=C\c2ccc(C(=O)O)cc2)C(=O)S1 | 7 | ? | 40µM* | ? | -13%
Cn1c(N)c(C#N)c2c(c1=S)CSC(C)(C)C2 | -25 | 2% | 79µM* | ? | -24%
O=C(CCCn1c2ccccc2c(=O)c2ccccc21)Nc1ccc(F)cc1Cl | nt | -7% | nt | ? | -24%
O=C(OCC(=O)c1ccccc1Br)c1ccccn1 | -1 | -2% | 56µM* | -14% | -1%
CN1CCN(c2ccc(S(=O)(=O)N3CCCCC3)cc2NC(=O)c2ccc3ccccc3c2)CC1 | -1 | -10% | 40µM* | -5% | -16%
CO[C@@]1(NC(=O)Cc2cccs2)C(=O)N2C(C(=O)O)=C(COC(N)=O)CSC21 (stereo partly specified) | 3 | ? | -27% | ? | ?
Cc1nonc1CN(C)C(=O)CC1C(=O)NCCN1Cc1c(F)cccc1Cl (stereo unspecified) | -1 | 9% | ? | ? | 24%

Screening results: PubChem BioAssay, National Center for Advancing Translational Sciences (NCATS)
